Data as given in the supplement of paper PMC11219838.
Values without a mark were called inactive.

test system: Meloidogyne hapla J2; test: proportion of mobile M. hapla J2 relative to DMSO control (fraction of DMSO control); higher = more viable, less nematicidal, active = 0.7 or less; details: 60 µM; 5 days; temperature: 20 °C
Method in brief: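 About 25 M. hapla J2 were added per 96-well well in distilled water, and compound was pinned to 60 µM final (0.6% v/v DMSO). Sealed plates were shaken at 200 rpm for 5 days at 20 °C, then 2 µL 1 M NaOH was added before microscopic mobility scoring. Mobility was divided by the mean of eight DMSO wells on the same plate, and two biological replicates were averaged.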

| SMILES | proportion of mobile M. hapla J2 |
| --- | --- |
| Cc1ccccc1-c1nnc(SCC(=O)Nc2cc(C(F)(F)F)ccc2N2CCOCC2)o1 | 0.934 |
| CCOc1ccccc1-c1nnc(SCC(=O)NC(C)CC)o1 (stereo unspecified) | 0.951 |
| Cc1ccccc1-c1noc(COc2ccccc2)n1 | 0.764 |
| O=C(Nc1ccccc1-c1nc(-c2ccncc2)no1)c1cccc(Cl)c1 | 1.04 |
| N#Cc1ccccc1CSc1nnc(-c2ccco2)o1 | 0.859 |
| Cc1cc(OCc2nc(-c3cccnc3)no2)c(C)cc1Br | 0.771 |
| CCCCc1nc(-c2ccc(-c3ccc(C)cc3)nc2OC)no1 | 0.843 |
| Nc1nc(CSc2nnc(-c3ccccc3)o2)cs1 | 0.752 |
| Clc1ccccc1-c1noc(-c2ccccc2Cl)n1 | 1.02 |
| Cc1ccc(-c2noc(-c3cc(C)cc(C)c3)n2)cc1 | 0.719 |
| COC(=O)CSc1nnc(-c2ccc(C(C)(C)C)cc2)o1 | 0.976 |
| Clc1ccc(-c2nc(C3CCCCC3)no2)cc1 | 1.04 |
| CC(C)(C)C(=O)CSc1nnc(-c2ccc(Cl)cc2Cl)o1 | 0.873 |
| CC(=O)Nc1ccc(C(=O)CSc2nnc(-c3cccc(Br)c3)o2)cc1 | 1.01 |
| C=CCSc1nnc(-c2ccc(Br)cc2)o1 | 0.591 (active) |
| CCc1nc(-c2ccc(-c3ccccc3)nc2OC)no1 | 0.99 |
| CC1CCN(C(=O)CSc2nnc(-c3cccc(Cl)c3)o2)CC1 | 1.02 |
| c1coc(-c2nc(-c3cccs3)no2)c1 | 1.01 |
| CCOc1cc(-c2nc(-c3ccc(C)nc3OCC)no2)cc(OCC)c1OCC | 0.908 |

| SMILES | proportion of mobile M. hapla J2 |
| --- | --- |
| O=C(CSc1nnc(-c2ccccc2)o1)OCc1ccccc1 | 0.999 |
| Cc1ccc(-c2noc(-c3ccc(C)cc3)n2)cc1 | 1.01 |
| COc1ccc(-c2nnc(SCc3csc(N)n3)o2)cc1 | 0.941 |
| CCc1ccc(NC(=O)CSc2nnc(-c3ccco3)o2)cc1 | 0.899 |
| COc1ccc(Cl)cc1NC(=O)CSc1nnc(-c2ccc(Br)cc2)o1 | 1.03 |
| Cc1ccc(C)c(OCc2nc(-c3cccnc3)no2)c1 | 1.04 |
| COc1ccc(OC(C)c2nc(-c3cccnc3)no2)cc1 (stereo unspecified) | 0.966 |
| COc1nc(C)ccc1-c1noc(-c2ccc(F)cc2)n1 | 0.992 |
| COc1ccccc1NC(=O)CSc1nnc(-c2ccc(Cl)cc2)o1 | 0.902 |
| Cc1cc(Br)ccc1OCc1nc(-c2ccncc2)no1 | 1.01 |
| Clc1ccc(SCc2nc(-c3ccccn3)no2)cc1 | 0.0259 (active) |
| COc1ccc(-c2nnc(SCC(=O)Nc3ccc(Br)cc3C)o2)cc1 | 0.929 |
| O=C(CSc1nnc(-c2ccccc2Cl)o1)Nc1ccc(F)cc1 | 0.896 |
| Cc1cc(OCc2nc(-c3cccnc3)no2)c(C)c(C)c1Br | 0.934 |
| CC(Sc1nnc(-c2ccc(C(C)(C)C)cc2)o1)C(=O)Nc1nccs1 (stereo unspecified) | 0.845 |
| Cc1ccc(SCc2nc(-c3cccnc3)no2)cc1 | 1.1 |
| O=C(CSc1nnc(-c2ccc(Cl)cc2)o1)Nc1nccs1 | 0.917 |
| Clc1ccc(OCc2nc(-c3ccccc3)no2)c(Br)c1 | 1.02 |
| Cc1ccc(-c2nnc(SCc3ccccc3C)o2)cc1 | 1.06 |

test system: Caenorhabditis elegans dauer (daf-2(e1370)); test: proportion of mobile C. elegans dauer larvae relative to DMSO control (fraction of DMSO control); higher = more viable, less nematicidal, active = 0.63 or less; extreme values may be limits of the assay; details: 60 µM; 5 days; temperature: 20 °C
Method in brief: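 Synchronized C. elegans larvae were kept for 48 h at 25 °C on MYOB plates seeded with E. coli OP50 to induce dauer formation, and roughly 20 dauers were transferred into each well of a 96-well plate containing liquid NGM. Compound was pinned in to a final concentration of 60 µM with 0.6% v/v DMSO, and the sealed plates were shaken at 200 rpm for 5 days at 20 °C. The fraction of mobile worms was scored under a dissection microscope against DMSO-only wells and averaged across two biological replicates.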

| SMILES | proportion of mobile C. elegans dauer larvae |
| --- | --- |
| Cc1ccccc1-c1nnc(SCC(=O)Nc2cc(C(F)(F)F)ccc2N2CCOCC2)o1 | 1 |
| CCOc1ccccc1-c1nnc(SCC(=O)NC(C)CC)o1 (stereo unspecified) | 1 |
| Cc1ccccc1-c1noc(COc2ccccc2)n1 | 1 |
| O=C(Nc1ccccc1-c1nc(-c2ccncc2)no1)c1cccc(Cl)c1 | 1 |
| N#Cc1ccccc1CSc1nnc(-c2ccco2)o1 | 0.85 |
| Cc1cc(OCc2nc(-c3cccnc3)no2)c(C)cc1Br | 1 |
| CCCCc1nc(-c2ccc(-c3ccc(C)cc3)nc2OC)no1 | 1 |
| Nc1nc(CSc2nnc(-c3ccccc3)o2)cs1 | 1 |
| Clc1ccccc1-c1noc(-c2ccccc2Cl)n1 | 1 |
| Cc1ccc(-c2noc(-c3cc(C)cc(C)c3)n2)cc1 | 1 |
| COC(=O)CSc1nnc(-c2ccc(C(C)(C)C)cc2)o1 | 1 |
| Clc1ccc(-c2nc(C3CCCCC3)no2)cc1 | 1 |
| CC(C)(C)C(=O)CSc1nnc(-c2ccc(Cl)cc2Cl)o1 | 1 |
| CC(=O)Nc1ccc(C(=O)CSc2nnc(-c3cccc(Br)c3)o2)cc1 | 1 |
| C=CCSc1nnc(-c2ccc(Br)cc2)o1 | 1 |
| CCc1nc(-c2ccc(-c3ccccc3)nc2OC)no1 | 1 |
| CC1CCN(C(=O)CSc2nnc(-c3cccc(Cl)c3)o2)CC1 | 1 |
| c1coc(-c2nc(-c3cccs3)no2)c1 | 1 |
| CCOc1cc(-c2nc(-c3ccc(C)nc3OCC)no2)cc(OCC)c1OCC | 1 |

| SMILES | proportion of mobile C. elegans dauer larvae |
| --- | --- |
| O=C(CSc1nnc(-c2ccccc2)o1)OCc1ccccc1 | 1 |
| Cc1ccc(-c2noc(-c3ccc(C)cc3)n2)cc1 | 0.881 |
| COc1ccc(-c2nnc(SCc3csc(N)n3)o2)cc1 | 1 |
| CCc1ccc(NC(=O)CSc2nnc(-c3ccco3)o2)cc1 | 1 |
| COc1ccc(Cl)cc1NC(=O)CSc1nnc(-c2ccc(Br)cc2)o1 | 1 |
| Cc1ccc(C)c(OCc2nc(-c3cccnc3)no2)c1 | 1 |
| COc1ccc(OC(C)c2nc(-c3cccnc3)no2)cc1 (stereo unspecified) | 1 |
| COc1nc(C)ccc1-c1noc(-c2ccc(F)cc2)n1 | 1 |
| COc1ccccc1NC(=O)CSc1nnc(-c2ccc(Cl)cc2)o1 | 1 |
| Cc1cc(Br)ccc1OCc1nc(-c2ccncc2)no1 | 1 |
| Clc1ccc(SCc2nc(-c3ccccn3)no2)cc1 | 0.5 (active) |
| COc1ccc(-c2nnc(SCC(=O)Nc3ccc(Br)cc3C)o2)cc1 | 1 |
| O=C(CSc1nnc(-c2ccccc2Cl)o1)Nc1ccc(F)cc1 | 1 |
| Cc1cc(OCc2nc(-c3cccnc3)no2)c(C)c(C)c1Br | 1 |
| CC(Sc1nnc(-c2ccc(C(C)(C)C)cc2)o1)C(=O)Nc1nccs1 (stereo unspecified) | 1 |
| Cc1ccc(SCc2nc(-c3cccnc3)no2)cc1 | 0.75 |
| O=C(CSc1nnc(-c2ccc(Cl)cc2)o1)Nc1nccs1 | 1 |
| Clc1ccc(OCc2nc(-c3ccccc3)no2)c(Br)c1 | 1 |
| Cc1ccc(-c2nnc(SCc3ccccc3C)o2)cc1 | 1 |
